# Source: PubChem BioAssay (NCATS)
# Inconclusive results are not listed. Entries that show only a call come without a potency. Activity calls are given as the source filed them. Calls come from the whole dose curve; as a rule, active = well fitted cell-killing curve with a large enough effect; inconclusive = small, poorly fitted or top-dose-only effect, or effect the other way; inactive = flat fitted curve, though single readings scatter.
# Test: Cell Viability - HUV-EC-C (AID 542); note: nearly all actives have a fitted effect of over 35% in size
# Conditions: HUV-EC-C endothelial cell viability, qHTS; series mostly up to 92.2 µM
# Source text: NIH Chemical Genomics Center [NCGC]
# NIH Molecular Libraries Screening Centers Network [MLSCN]
# National Institutes of Environmental Health Sciences [NIEHS]
# National Toxicology Program [NTP]
# We have developed a 1536-well cell-based assay for quantitative high throughput screening (qHTS) against a number of cell lines to determine in vitro cytotoxicity of small molecules. This particular assay uses the HUV-EC-C cell line which is derived from normal human vascular endothelial cells.
# NCGC Assay Protocol Summary:
# The CellTiter-Glo luminescent cell viability assay (Promega) is a homogeneous method to measure the number of viable cells in culture. The end point readout of this assay is based on quantitation of intracellular ATP, an indicator of metabolic activity, using the luciferase reaction. Luciferase catalyzes the oxidation of beetle Luciferin to oxyluciferin and light in the presence of ATP. The luminescent signal is proportional to amount of ATP present.
# Using the CellTiter-Glo luminescent cell viability assay, the amount of cellular ATP was measured in the HUV-EC-C cell line with complete culture medium following compound treatment for 40 hours. The assay was performed in opaque white Kalypsys 1536-well plates. In the screen, tamoxifen and doxorubicin were used as positive controls. Library compounds were measured for their ability to cause acute toxicity in the cell line, as reflected by a decrease in intracellular ATP levels, in a concentration-dependent manner. […] AC50 values were determined from concentration-response data modeled with the standard Hill equation.
# qHTS protocol for CellTiter Glo HUV-EC-C cellular assay
# [Step] [Parameter] [Value] [Description]
# 1. Reagent; 5 uL; 1000 HUV-EC-C cells/well
# 2. Time; 5 hr; 37 °C incubation
# 4. Controls; 23 nL; Tamoxifen 0.34 uM to 100 uM & Doxorubicin 0.02 nM to 100 uM
# 5. Time; 40 hr; 37 °C incubation
# 6. Reagent; 5 uL; CellTiter Glo reagent
# 7. Time; 20 min; Room Temperature
# 8. Detection; Luminescence; Viewlux plate reader
# Keywords: cell viability, cytotoxicity, HUV-EC-C cell line, luminescence, NTPHTS, NTPHTS_NCGC, NIEHS, EPA, DSSTox, MLSMR, MLSCN, NIH Roadmap, qHTS, NCGC
# Potency is the fitted concentration of half-maximal effect.
row,SMILES,Potency
1,O=C(Cl)c1c(Cl)cccc1Cl,inactive
2,C[C@@H]1CC2(OC[C@]3(C)O[C@H]23)O[C@H]2C[C@@]3(C)[C@@H]4CC[C@H]5C(C)(C)C(O[C@@H]6OC[C@@H](O)[C@H](O)[C@H]6O)CC[C@@]56C[C@@]46CC[C@]3(C)[C@@H]12 (stereo not given in full),inactive
3,Cc1ccc(CO)cc1,inactive
4,Cc1ccc2ccccc2c1[N+](=O)[O-],inactive
5,Nc1cccc2c(=O)[nH][nH]c(=O)c12,inactive
6,O=C(O)c1cc(Cl)cc(Cl)c1,inactive
7,COc1cccc2sc(N)nc12,inactive
8,O=Nc1ccc(NO)cc1,inactive
9,[O-]/[N+](=N\O)c1ccccc1,inactive
10,O=C(O)c1ccccc1C(=O)O,inactive
11,CC1CCC2CC1C2(C)C (stereo not given),inactive
12,O=[N+]([O-])c1c(Cl)cc(Cl)cc1Cl,inactive
13,O=Cc1ccccc1Cl,inactive
14,O=C(O)CNC(=O)c1ccc(CO)o1,inactive
15,COC(=O)CC#N,inactive
16,CCCCC(CC)CO (stereo not given),inactive
17,CC(C)N=C=NC(C)C,inactive
18,C=CC(=O)OCCCC,inactive
19,Cc1c(N)cccc1N,inactive
20,Cc1ccc(C)cc1,inactive

row,SMILES,Potency
1,CCCCCCCCC,inactive
2,CCCCC/C=C/C=C/C=O,inactive
3,Nc1nc(-c2ccccc2)cs1,inactive
4,c1ccc2n[nH]nc2c1,inactive
5,CC/C=C/C#N,inactive
6,CC1=C(/C=C/C(C)=C/C=C/C(C)=C\C=O)C(C)(C)CCC1,31.6 µM (active)
7,COc1ccc(N)c(OC)c1,inactive
8,O=C(O)c1ccccc1[N+](=O)[O-],inactive
9,OC(CCl)CCl,inactive
10,CC(C)(c1cc(Br)c(OCC(Br)CBr)c(Br)c1)c1cc(Br)c(OCC(Br)CBr)c(Br)c1 (stereo not given),inactive
11,CNc1ccc([N+](=O)[O-])cc1,inactive
12,Cc1ccccc1C(N)=O,inactive
13,NC=O,inactive
14,CCc1ccccc1O,inactive
15,Cc1cc(C(=O)O)ccc1[N+](=O)[O-],inactive
16,FC(F)(F)c1ccccc1Cl,inactive
17,C=CCOC(=O)COCCC(C)C,inactive
18,CC/C(C)=N/O,inactive
19,Cc1nc2ccc(Cl)cc2[nH]1,inactive
20,CC(C)=CCl,inactive
